Rows were chosen to be rich in hits. Some 13% of all compounds tested hit in one or more screens of this group.
HCMV inh: qHTS Assay for inhibitors of the human cytomegalovirus (HCMV); activity change, negative = inhibition, % at 57.5 µM; 410,000 tested, 4.5% active; HFF cells, HCMV-luciferase reporter, 72 h; stronger effect = lower value; in the data active = activity change below about -60%; inconclusive = no clear call, values can overlap the other calls; inactive = above about -39%
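Luciferase read-out from HCMV-luciferase-infected HFFs (MOI 1 PFU/cell) 72 h post infection at 37C; compounds added after 16 h cell attachment; activity normalized between buffer-only basal and Salinomycin (10uM) inhibitor controls.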
Pf growth 96h: Primary qHTS for delayed death inhibitors of the malarial parasite plastid, 96 hour incubation. P. falciparum luciferase reporter growth, 96 h. Potency, µM (doses to about 28.7 µM), actives largely listed as inhibitors. 320,000 tested, 6.9% active
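Parasite growth measured via integrated firefly luciferase reporter in P. falciparum. Infected erythrocytes at 2% hematocrit, 0.05% parasitemia final were treated 96 hours at 37 C under 5% CO2, and luminescence was read.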
Pf growth 48h: Primary qHTS for delayed death inhibitors of the malarial parasite plastid, 48 hour incubation | P. falciparum luciferase growth in erythrocytes, 48 h | Potency, µM (doses to about 28.7 µM), most hits filed as inhibitors | 310,000 tested, 5.9% active
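Firefly luciferase activity from engineered P. falciparum reports growth; inhibitors lower the luminescent signal. Cultures contained 2% hematocrit erythrocytes at 0.1% final parasitemia.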
HCV inh: qHTS Assay for Inhibitors of Hepatitis C Virus (HCV). Huh7.5.1 HCVcc-Cre infection, luciferase reporter, 44 h. Potency, µM (doses to about 41.8 µM), usual class: inhibitors. 340,000 tested, 3.4% active. AID 651820, 2012
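HCVcc-Cre virus at an moi near 0.5 was added right after compound to cells cultured 4 h from seeding (1,000 cells/well). Luciferase activity was determined 44 h later, 15 min after substrate addition at RT.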
A number is an active result; [ ] = another dose, or the depositor's remark. Unless noted, calls follow the shape of the dose curve; as a rule, active = well fitted inhibition curve with a large enough effect; inconclusive = small, poorly fitted or top-dose-only effect, or another doubt; inactive = no such curve, though single readings can be large or run the other way.

How did CC1CCN(S(=O)(=O)c2ccc3c(c2)N(CC(=O)NCc2ccccc2)C(=O)CO3)CC1 do in these assays?
HCMV inh: inactive

Results for CCc1ccccc1NC(=O)CCC(=O)N1CC(C)Oc2ccc(C)cc21 (centres undefined) ?
HCMV inh: inactive

How did COc1ccc(NC(=O)CSc2ncc3c(n2)-c2cc(Cl)ccc2N(Cc2ccccc2F)S3(=O)=O)cc1 do in these assays?
HCMV inh: inactive

What do the screens show for `CCCCN(CC)CCCNC(=O)C1CCN(c2nc3ccc(CC)cc3s2)CC1`?
HCMV inh: -98.0

How did CC(=O)c1cc2c(cc1NC(=O)c1ccc(Cl)cc1)OCCO2 do in these assays?
HCMV inh: inactive; Pf growth 96h: inactive; Pf growth 48h: inactive; HCV inh: inactive

What do the screens show for `CCCOc1ccc(/C=N/NC(=O)c2ccc3c(c2)OCO3)c(OCCC)c1`?
HCMV inh: inactive; Pf growth 96h: inconclusive; Pf growth 48h: 5.9µM; HCV inh: inactive

What do the screens show for `N#C/C(=C/C=C/c1ccccc1)C(=O)Nc1ccccc1`?
HCMV inh: inactive; Pf growth 96h: inconclusive; Pf growth 48h: 3.3µM; HCV inh: inactive

How did COC(=O)c1ccc(CSc2nc3c([nH]c4ccccc43)c(=O)n2-c2cc(C)cc(C)c2)o1 do in these assays?
HCMV inh: inactive

Results for Cc1oc(-c2ccccc2F)nc1CS(=O)CC(=O)NC(C)C (centres undefined) ?
HCMV inh: inactive

What do the screens show for `COc1cccc(N2CC(NC(=O)c3cc(Cl)ccc3OC)CC2=O)c1` (centres undefined)?
HCMV inh: inactive

Results for Cn1c2ccccc2c(=O)c2ccc(C#Cc3ccccn3)cc21 ?
HCMV inh: inactive; Pf growth 96h: 10µM; Pf growth 48h: inconclusive; HCV inh: inactive

Results for COc1ccc(N2CCN(c3oc(-c4ccccc4C)nc3S(=O)(=O)c3ccccc3)CC2)cc1 ?
HCMV inh: inactive

How did OCCN1CCN(CC(O)COCC2COc3ccccc3O2)CC1 (centres undefined) do in these assays?
HCMV inh: inactive; Pf growth 96h: inactive; Pf growth 48h: inactive; HCV inh: inactive

What do the screens show for `Cc1cc(C(=O)Nc2c(C)nn(Cc3ccc(Cl)cc3)c2C)no1`?
HCMV inh: inactive; Pf growth 96h: inconclusive; Pf growth 48h: inactive; HCV inh: inactive

Results for c1ccc(N2CCN(c3ccccc3)C2c2ccncc2)cc1 ?
HCMV inh: inactive; Pf growth 48h: 13µM; HCV inh: inactive

Results for COc1cc(OC)cc(C(=O)Nc2ccccc2-c2nnn(CC(=O)Nc3cc(C)on3)n2)c1 ?
HCMV inh: -62.7; Pf growth 96h: inactive; Pf growth 48h: inconclusive; HCV inh: inactive

How did CCOC(=O)N1CCC(NC(=O)CCC(=O)c2ccccc2)CC1 do in these assays?
HCMV inh: inactive; Pf growth 96h: 8.3µM; Pf growth 48h: inactive; HCV inh: inactive

What do the screens show for `CCOC(=O)N1CCC(NC(=O)Cn2nc(-c3ccccc3)ccc2=O)CC1`?
HCMV inh: inactive; Pf growth 96h: 9.3µM; Pf growth 48h: inactive; HCV inh: inactive

What do the screens show for `CCOC(=O)c1c(C)[nH]c(C)c1C(=O)CSc1nc2ccccc2c(=O)n1-c1ccc(CC)cc1`?
HCMV inh: inconclusive; Pf growth 96h: 9.3µM; Pf growth 48h: inconclusive; HCV inh: inactive

What do the screens show for `O=c1c2ccccc2ncn1-c1cccc(Br)c1`?
HCMV inh: inactive; Pf growth 96h: 1.7µM; Pf growth 48h: inactive; HCV inh: inactive

How did CCOc1ccc(NC(=O)c2ccc(CNc3c(N4CCCC4)c(=O)c3=O)cc2)cc1 do in these assays?
HCMV inh: inactive; Pf growth 96h: inconclusive; Pf growth 48h: inactive; HCV inh: inactive

Results for COc1cc(NC(=O)C2CC(=O)N(Cc3ccco3)C2)c(OC)cc1Cl (centres undefined) ?
HCMV inh: inactive; Pf growth 96h: inactive; Pf growth 48h: inactive; HCV inh: inactive

What do the screens show for `Cc1ccc2c(c1)c1c3n2CCN(CC(N)=O)C3CCC1` (centres undefined)?
HCMV inh: -98; Pf growth 96h: inactive; Pf growth 48h: 13µM; HCV inh: inconclusive
